Measured values as given in PubChem BioAssay (NCI).
This is part of a sample that, as a whole, favours compounds with a hit. Of some 83,000 tested, about 20% had one in any assay.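 In brief: 96-well plates, 48 h treatment, single concentration, percent growth endpoint.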 Values without a mark were called inactive. Active and inactive are the calls of the source. Rule for the calls: active = growth percent below 10; inactive = the rest.

Each compound was assayed on ACHN renal (assay: NCI-60 one-dose screen, 48 h (100 = growth as untreated, 0 = no growth, -100 = all killed)). Settings: 10 µM unless noted.

SMILES | growth
CCC(=O)OCc1ccc(OC)cc1 | 103%
COc1ccc2[nH]cc(C3(c4c[nH]c5ccc(OC)cc45)C(=O)Nc4ccc(F)cc43)c2c1 | 86.7%
CN1C(=O)NC(Cc2c[nH]c3c(Cl)cccc23)C1=O (stereo unspecified) | 99.3%
NC(N)=N/N=C/c1ccc(Cl)cc1 | 91.8%
CC(C)(c1ccccc1)c1cc(O)c(C(C)(C)c2ccccc2)cc1O | 44%
COc1cc(-c2nn(C(=O)NCCN3CCN(C)CC3)cc2-c2ccncc2)ccc1Cl | 69.5%
CCCCCCCCCCCCCCCCCC(=O)[O][Sn]([CH2]CCC)([CH2]CCC)[CH2]CCC | -96.8% (active)
CC(C)c1nc2ccccc2n1CC(=O)N/N=C/c1cccc(O)c1 | 95.7%
O=C(Nc1ccc(Cl)cc1)c1cc(-c2ccc(Cl)cc2)c2sc(=O)[nH]c2n1 | 0.731% (active)
Oc1ccc(-c2nnc3c4[nH]ccc4ncn23)cc1 | 87.9%
Cc1nc(N)nc2c1CCC(Nc1ccccc1)S2 (stereo unspecified) | 102%
NNC(=O)CSc1nc2scc(-c3ccccc3)c2c(=O)n1-c1ccccc1 | 103%
COC(=O)C(Br)(C(=O)OC)C(Br)C(Br)C(Br)c1ccccc1 (stereo unspecified) | -70% (active)
COc1cnc2c(c1)C(=O)c1c-2n(CCCN2CCN(C)CC2)c(=O)c2cc(Cl)ccc12 | 18.4%
COc1cc([N+](=O)[O-])cc(OC)c1OC | 119%
O=c1oc2ccccc2cc1-c1cc(-c2ccc(-c3cc(-c4cc5ccccc5oc4=O)nc(-c4cc5ccccc5oc4=O)c3)cc2)cc(-c2cc3ccccc3oc2=O)n1 | 100%
